High-throughput results deposited in PubChem by The Scripps Research Institute Molecular Screening Center.
An excerpt weighted towards active compounds, which were near 3.4% of everything screened.
ADAM17 inh – ADAM17 inhibitors, primary screen, biochemical, QFRET; hit rate 0.83% among 370,000; Disintegrin and metalloproteinase domain-containing protein 17 (Homo sapiens), P78536; inhibition, % at 6.95 µM; AID 720648, 2013; recombinant ADAM17, EDANS/DABCYL FRET peptide cleavage;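 active means inhibition above the mean of compounds lying between control limits plus 3 SD, set per campaign, cut at about 8.5% in these data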
PLC-beta3 inh – human PLC-beta3 inhibitors, primary screen, biochemical, fluorescence. Purified PLC-beta3, fluorogenic substrate. inhibition, % at 12.2 µM. hit rate 0.18% among 370,000. AID 720704, 2013; in the data active means inhibition above about 11%
HGIII-sPLA2 inh – human group III sPLA2 inhibitors, primary screen, biochemical, QFRET, BODIPY PC-A2 liposome substrate | inhibition, % at 12.2 µM | Group 3 secretory phospholipase A2 (Homo sapiens), Q9NZ20 | hit rate 0.56% among 370,000 | QFRET BODIPY PC-A2 liposome hydrolysis, fluorescence | AID 743126, 2013;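 active means inhibition above mean plus 3 SD of compounds lying within the high and low control bounds, cut at about 19% in these data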
PLCg1 inh – PLC-gamma1 enzyme inhibitors, primary screen, biochemical, fluorescence, purified enzyme | 1-phosphatidylinositol 4,5-bisphosphate phosphodiesterase gamma-1 (Homo sapiens), P19174 | fluorogenic substrate | inhibition, % at 12.2 µM | hit rate 0.84% among 370,000; in the data active means inhibition above about 9.5%
Target sequence (P19174 whole entry, looked up): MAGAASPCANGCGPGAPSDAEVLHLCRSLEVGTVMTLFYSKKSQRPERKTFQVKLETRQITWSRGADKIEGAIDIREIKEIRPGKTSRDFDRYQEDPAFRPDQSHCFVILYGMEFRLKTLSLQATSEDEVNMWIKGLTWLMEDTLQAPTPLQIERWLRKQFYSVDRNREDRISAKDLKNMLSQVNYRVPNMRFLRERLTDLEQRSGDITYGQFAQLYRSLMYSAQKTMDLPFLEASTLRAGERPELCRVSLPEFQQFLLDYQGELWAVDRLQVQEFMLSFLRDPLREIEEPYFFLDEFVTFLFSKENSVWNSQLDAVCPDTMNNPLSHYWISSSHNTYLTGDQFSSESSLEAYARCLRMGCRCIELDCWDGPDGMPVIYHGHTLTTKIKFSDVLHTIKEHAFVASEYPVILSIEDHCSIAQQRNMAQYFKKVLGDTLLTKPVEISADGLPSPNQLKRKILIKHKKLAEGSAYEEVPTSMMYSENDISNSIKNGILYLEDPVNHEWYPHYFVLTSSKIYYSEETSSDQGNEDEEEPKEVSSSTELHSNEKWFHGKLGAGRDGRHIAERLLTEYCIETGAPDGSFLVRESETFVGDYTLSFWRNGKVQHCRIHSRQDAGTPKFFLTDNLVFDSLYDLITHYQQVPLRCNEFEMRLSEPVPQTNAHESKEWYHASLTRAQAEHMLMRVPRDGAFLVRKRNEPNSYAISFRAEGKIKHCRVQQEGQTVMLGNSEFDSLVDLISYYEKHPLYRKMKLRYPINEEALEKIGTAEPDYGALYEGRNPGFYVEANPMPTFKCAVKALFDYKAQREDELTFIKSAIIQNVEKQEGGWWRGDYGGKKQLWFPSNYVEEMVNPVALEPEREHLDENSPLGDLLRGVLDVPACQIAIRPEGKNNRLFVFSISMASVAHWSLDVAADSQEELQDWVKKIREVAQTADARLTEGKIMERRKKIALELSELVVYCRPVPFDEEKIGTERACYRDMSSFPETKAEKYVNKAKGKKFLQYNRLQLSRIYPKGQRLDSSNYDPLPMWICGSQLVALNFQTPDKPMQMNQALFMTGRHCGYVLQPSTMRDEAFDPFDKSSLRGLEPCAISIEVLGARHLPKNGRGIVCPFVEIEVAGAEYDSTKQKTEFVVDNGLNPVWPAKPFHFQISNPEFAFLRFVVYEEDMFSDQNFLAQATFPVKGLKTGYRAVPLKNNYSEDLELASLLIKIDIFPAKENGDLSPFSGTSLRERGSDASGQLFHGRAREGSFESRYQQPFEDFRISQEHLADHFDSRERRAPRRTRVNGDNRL
ADAM10 inh – human ADAM10 inhibitors, primary screen, biochemical, QFRET, HTS | Disintegrin and metalloproteinase domain-containing protein 10 (Homo sapiens), O14672 | inhibition, % at 7 µM | recombinant ADAM10, EDANS/DABCYL FRET peptide cleavage, 3 h | hit rate 0.62% among 370,000;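 active means inhibition above a per-campaign cutoff equal to the mean of compounds falling between control-based bounds plus 3 SD, cut at about 20% in these data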
proKLK7 act – proKLK7 zymogen activators, primary screen, biochemical, fluorescence intensity; purified proKLK7, EDANS-DABCYL substrate fluorescence; 100% is mature enzyme control, 0% vehicle; activation, % at 7 µM; hit rate 0.9% among 370,000; AID 652039, 2013;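 active means activation above the mean of all tested compounds plus 3 SD, computed per campaign excluding outliers beyond control limits, cut at about 13% in these data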
ADAM10 confirm – human ADAM10 inhibitors, confirmation, biochemical, QFRET, triplicate; ADAM10 QFRET peptide cleavage, EDANS fluorescence; inhibition, % at 6.95 µM; hit rate 1% among 2,100; AID 743208, 2013; shares compounds with ADAM10 inh;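 active means inhibition above about 20% chosen separately for each screening run, limit read from the data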
ADAM17 ctr – ADAM17 inhibitors, counter-screen for ADAM10 exosite inhibitor project, biochemical, QFRET, high throughput; shares compounds with ADAM10 inh; ADAM17 QFRET peptide cleavage, EDANS fluorescence; inhibition, % at 6.95 µM; hit rate 0.5% among 2,100; AID 743214, 2013;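 active means mean triplicate inhibition above the solvent-only control wells' mean plus 3 SD, cut at about 12% in these data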
Large screens that a line does not name were inactive (follow-up assays come after a bar, where shown).

Cc1ccc(S(=O)(=O)N2CCOCC2)cc1NC(=O)COC(=O)c1ccc(Br)cc1	none
CN1CCN(C(c2ccc(Cl)cc2)c2cc(Cl)c3cccnc3c2O)CC1 (stereo unspecified)	none
CCOc1nc(OCC)c2cnn(C)c2n1	none
CS(=O)(=O)c1ccc(NC(=O)c2cc3c(cc2Cl)N2CCCCCC2=NS3(=O)=O)cc1	none
CC(C)[C@H](NC(=O)[C@@H]1CSC2c3ccccc3C(=O)N21)C(=O)NC1CCCCC1 (stereo partly specified)	none
CC(O)(c1ccccc1)c1nc(-c2csc3ccccc23)cs1 (stereo unspecified)	ADAM10 inh 20.6 | ADAM10 confirm inactive | ADAM17 ctr inactive
CCCCN(C)S(=O)(=O)c1ccc(C(=O)N=c2sc3cc(NC(C)=O)ccc3n2C)cc1	none
O=C(N/N=C\c1ccc(Cl)cc1Cl)c1sccc1-n1cccc1	ADAM10 inh 20 | ADAM10 confirm inactive | ADAM17 ctr inactive
CC(C)C[C@H](NC(=O)c1nc[nH]c1C(=O)NCc1ccccc1)C(=O)OC(C)(C)C	ADAM10 inh 22 | ADAM10 confirm inactive | ADAM17 ctr inactive
CSc1ccc(S(=O)(=O)Nc2ccc3c4c(cccc24)CC3)cc1	ADAM10 inh 19.9 | ADAM10 confirm inactive | ADAM17 ctr inactive
COCCNC(=S)N(C)[C@H]1C[C@H]2c3[nH]c4c(-c5ccccc5)cccc4c3CCN2C(=O)[C@H]1[C@H](C)O	none
C=CCC[C@H](Cc1ccc(F)cc1)C(=O)OC[C@H]1CCCN1C(=O)[C@@H](CC=C)CC(=O)NCCO	none
CC(O)(c1cccc(F)c1)c1nc(/C=C/c2ccccc2)cs1 (stereo unspecified)	ADAM10 inh 22.1 | ADAM10 confirm inactive | ADAM17 ctr inactive
COc1cc(CNc2nc3c(C)cc(C)cc3s2)ccc1O	ADAM10 inh 22 | ADAM10 confirm inactive | ADAM17 ctr inactive
CC(C)(C)OC(=O)NCCCC[C@H](NC(=O)c1nc[nH]c1C(=O)NC(c1ccccc1)c1ccccc1)C(=O)OC(C)(C)C	ADAM10 inh 22 | ADAM10 confirm inactive | ADAM17 ctr inactive
Cc1cc(NC(=O)C(C)SCC(=O)Nc2nnc(CC(C)C)s2)no1 (stereo unspecified)	ADAM10 inh 82 | ADAM10 confirm inactive | ADAM17 ctr inactive
Clc1ccccc1CSc1nncn1NC/C=C/c1ccccc1	ADAM10 inh 20.0 | ADAM10 confirm inactive | ADAM17 ctr inactive
Cc1ccsc1/C=N/NC(=O)c1nnn(-c2nonc2N)c1CN(C)c1ccccc1	ADAM10 inh 21.8 | ADAM10 confirm inactive | ADAM17 ctr inactive
Cc1ccc(NC(=S)NCCC(c2ccccc2)c2ccccc2)c(C)c1	none
CCOc1ccc(-c2nnc(SCC(=O)NC(C)(C)C)nc2-c2ccc(OCC)c(OC)c2)cc1OC	ADAM10 inh 23.0 | ADAM10 confirm inactive | ADAM17 ctr inactive
Cc1cccc(-n2c(C)n[nH]c2=S)c1	none
CC(C)C[C@H](NC(=O)c1[nH]cnc1C(=O)N[C@@H](C)c1ccccc1)C(=O)OC(C)(C)C	ADAM10 inh 24 | ADAM10 confirm inactive | ADAM17 ctr inactive
Cc1cccc([C@@H]2[C@@H]3C(=O)N(Cc4ccccc4)C(=O)[C@@H]3[C@]3(Cc4ccccc4)C(=O)N(c4ccc(C(F)(F)F)cc4)C(=O)N23)c1	ADAM10 inh 20 | ADAM10 confirm inactive | ADAM17 ctr inactive
O=C(NCc1ccc(F)cc1)c1ccc(S(=O)(=O)Nc2cccc(C(F)(F)F)c2)cc1	ADAM10 inh 27 | ADAM10 confirm inactive | ADAM17 ctr inactive
Cc1ccc(S(=O)(=O)NCc2ccccc2NS(=O)(=O)c2ccc(C)cc2)cc1	none
CCOC(=O)CCC(=O)Nc1cc(S(=O)(=O)N2CCOCC2)ccc1N1CCCCC1	ADAM10 inh 22 | ADAM10 confirm inactive | ADAM17 ctr inactive
OC(c1ccc2c(c1)OCO2)c1ncc(-c2cccc(C(F)(F)F)c2)[nH]1 (stereo unspecified)	ADAM10 inh 20 | ADAM10 confirm inactive | ADAM17 ctr inactive
O=C(O)c1ccc2nc(-c3ccccc3)sc2c1	none
O=C(NC1CC1)c1ccc(C2SCC(=O)N2Cc2ccccc2)cc1 (stereo unspecified)	none
O=c1[nH]cccc1-c1nc2ccccc2n1Cc1ccc(F)cc1	none
COc1ccccc1CNC(=O)c1ccc(-c2ccccc2Cl)o1	ADAM17 inh 12.4, ADAM10 inh 21.4 | ADAM10 confirm inactive | ADAM17 ctr inactive
COc1ccc(-c2cn(-c3ccc(C)cc3C)c(=S)[nH]2)cc1OC	ADAM10 inh 20 | ADAM10 confirm inactive | ADAM17 ctr inactive
CCS(=O)(=O)N1CCC2(CC1)OCCN2S(=O)(=O)c1ccc(OC)cc1	none
CCOc1cc(C(=O)NCC(C)(C)CNC(=O)c2cc(OCC)c(OCC)c(OCC)c2)cc(OCC)c1OCC	ADAM10 inh 21.3 | ADAM10 confirm inactive | ADAM17 ctr inactive
C/C(=N\Nc1ccc([N+](=O)[O-])cc1)c1ccc(C#N)cc1	none
Cc1ccc(S(=O)(=O)N(CCC(=O)Nc2ccc(OC(F)(F)F)cc2)c2ccccc2)cc1	ADAM10 inh 21 | ADAM10 confirm inactive | ADAM17 ctr inactive
O=C(Oc1cccc(NC(=O)c2ccco2)c1)c1cccc(S(=O)(=O)N2CCCCC2)c1	ADAM10 inh 20.7 | ADAM10 confirm inactive | ADAM17 ctr inactive
Cc1oc2cc(OCC(=O)O)ccc2c(=O)c1Oc1ccccc1	none
CC/C(=N\NC(=O)c1ccc(CN(C)S(=O)(=O)c2ccc(C)cc2)cc1)c1ccc(OC(F)F)cc1	none
